Here are results for six compounds from ChEMBL document CHEMBL1961873, “Compounds: GSK PKIS; Assays: Nanosyn kinase panel” (2012).

The term inhibition denotes the change of the read-out against control, counted positive when it falls.

In test [1] the target is Mitogen-activated protein kinase 3 (Homo sapiens) (UniProt P27361). To be noted: at 1 µM.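 Further: values are mean percent inhibition of MAPK3.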
Test [2] addresses SRSF protein kinase 3 (Homo sapiens) (UniProt Q9UPE1). To be noted: at 0.1 µM.
Test [3] shares this target. To be noted: at 1 µM.
Test [4] addresses Mitogen-activated protein kinase 14 (Homo sapiens) (UniProt Q16539). To be noted: at 0.1 µM.
The target is the same in test [5]. As to conditions: at 1 µM.
Test [6] deals with Mitogen-activated protein kinase 11 (Homo sapiens) (UniProt Q15759). As to conditions: at 0.1 µM.
The target is the same in test [7]. As to conditions: at 1 µM.
Test [8] deals with T1, Mitogen-activated protein kinase 13 (Homo sapiens) (UniProt O15264).
T1 sequence (whole entry): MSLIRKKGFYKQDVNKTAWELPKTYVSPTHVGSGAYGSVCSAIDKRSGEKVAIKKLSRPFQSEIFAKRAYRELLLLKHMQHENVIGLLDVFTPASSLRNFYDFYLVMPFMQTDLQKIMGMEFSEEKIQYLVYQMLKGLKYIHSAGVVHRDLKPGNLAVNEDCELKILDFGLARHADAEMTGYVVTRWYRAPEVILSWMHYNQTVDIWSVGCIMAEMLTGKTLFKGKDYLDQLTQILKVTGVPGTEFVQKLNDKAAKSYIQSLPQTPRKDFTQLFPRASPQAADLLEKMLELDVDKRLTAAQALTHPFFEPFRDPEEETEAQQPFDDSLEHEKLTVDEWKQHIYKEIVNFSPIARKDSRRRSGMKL
As to conditions: at 0.1 µM.

In test [9] the target is T1, Mitogen-activated protein kinase 13 (Homo sapiens). As to conditions: at 1 µM.
Test [10] deals with T2, Mitogen-activated protein kinase 12 (Homo sapiens) (UniProt P53778).
T2 sequence (whole entry): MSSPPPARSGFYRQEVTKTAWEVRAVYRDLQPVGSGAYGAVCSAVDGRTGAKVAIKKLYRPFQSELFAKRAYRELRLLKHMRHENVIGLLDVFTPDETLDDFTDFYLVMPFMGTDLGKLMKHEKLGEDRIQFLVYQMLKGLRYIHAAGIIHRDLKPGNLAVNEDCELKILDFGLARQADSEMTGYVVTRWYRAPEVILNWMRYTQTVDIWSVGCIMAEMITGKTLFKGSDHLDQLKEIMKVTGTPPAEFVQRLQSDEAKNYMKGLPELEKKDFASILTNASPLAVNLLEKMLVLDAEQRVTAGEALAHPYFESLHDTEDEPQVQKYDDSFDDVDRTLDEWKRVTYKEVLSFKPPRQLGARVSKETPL
As to conditions: at 0.1 µM.

Test [11] addresses T2, Mitogen-activated protein kinase 12 (Homo sapiens). As to conditions: at 1 µM.
In test [12] the target is SRSF protein kinase 1 (Homo sapiens) (UniProt Q96SB4). As to conditions: at 0.1 µM.
For test [13] the target is unchanged. As to conditions: at 1 µM.
Test [14] addresses Phosphatidylinositol 4,5-bisphosphate 3-kinase catalytic subunit alpha isoform (Homo sapiens) (UniProt P42336). To be noted: at 0.1 µM.
Test [15] shares this target. As to conditions: at 1 µM.
The target of test [16] is T3, Phosphatidylinositol 4,5-bisphosphate 3-kinase catalytic subunit delta isoform (Homo sapiens) (UniProt O00329).
T3 sequence (whole entry): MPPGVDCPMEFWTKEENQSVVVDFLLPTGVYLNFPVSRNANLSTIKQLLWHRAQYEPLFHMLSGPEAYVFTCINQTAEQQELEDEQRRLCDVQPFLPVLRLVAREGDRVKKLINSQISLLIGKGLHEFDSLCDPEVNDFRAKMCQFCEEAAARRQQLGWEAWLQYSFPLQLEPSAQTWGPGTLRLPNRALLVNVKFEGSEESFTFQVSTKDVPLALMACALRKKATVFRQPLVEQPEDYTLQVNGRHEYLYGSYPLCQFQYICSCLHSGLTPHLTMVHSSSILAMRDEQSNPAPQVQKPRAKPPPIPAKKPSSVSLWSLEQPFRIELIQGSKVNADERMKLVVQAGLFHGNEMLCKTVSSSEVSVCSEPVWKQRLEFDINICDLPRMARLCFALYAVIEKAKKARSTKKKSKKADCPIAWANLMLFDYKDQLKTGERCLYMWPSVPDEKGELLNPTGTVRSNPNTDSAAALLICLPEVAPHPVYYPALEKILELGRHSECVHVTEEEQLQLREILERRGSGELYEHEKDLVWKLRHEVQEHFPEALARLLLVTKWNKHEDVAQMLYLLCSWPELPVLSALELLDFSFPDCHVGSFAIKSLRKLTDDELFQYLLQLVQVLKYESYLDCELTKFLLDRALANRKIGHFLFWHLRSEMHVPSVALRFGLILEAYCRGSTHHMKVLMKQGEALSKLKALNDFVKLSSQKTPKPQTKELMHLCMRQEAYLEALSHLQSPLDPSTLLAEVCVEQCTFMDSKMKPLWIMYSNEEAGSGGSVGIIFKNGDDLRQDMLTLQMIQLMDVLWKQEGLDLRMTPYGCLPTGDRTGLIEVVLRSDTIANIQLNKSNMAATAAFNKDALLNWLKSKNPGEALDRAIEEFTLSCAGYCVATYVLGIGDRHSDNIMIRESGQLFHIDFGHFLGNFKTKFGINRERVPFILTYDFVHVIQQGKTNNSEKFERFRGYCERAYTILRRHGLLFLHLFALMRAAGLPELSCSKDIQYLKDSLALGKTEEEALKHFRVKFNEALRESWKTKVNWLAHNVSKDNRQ
As to conditions: at 0.1 µM.

Test [17] addresses T3, Phosphatidylinositol 4,5-bisphosphate 3-kinase catalytic subunit delta isoform (Homo sapiens). To be noted: at 1 µM.
In test [18] the target is Phosphatidylinositol 4-kinase beta (Homo sapiens) (UniProt Q9UBF8). As to conditions: at 0.1 µM.
Test [19] shares this target. To be noted: at 1 µM.
In test [20] the target is Sphingosine kinase 1 (Homo sapiens) (UniProt Q9NYA1). To be noted: at 0.1 µM.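 Further: mean percent inhibition of SPHK1 activity, measured within the GSK PKIS screening panel.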
Chain of Sphingosine kinase 1 (Homo sapiens) (Q9NYA1 whole entry): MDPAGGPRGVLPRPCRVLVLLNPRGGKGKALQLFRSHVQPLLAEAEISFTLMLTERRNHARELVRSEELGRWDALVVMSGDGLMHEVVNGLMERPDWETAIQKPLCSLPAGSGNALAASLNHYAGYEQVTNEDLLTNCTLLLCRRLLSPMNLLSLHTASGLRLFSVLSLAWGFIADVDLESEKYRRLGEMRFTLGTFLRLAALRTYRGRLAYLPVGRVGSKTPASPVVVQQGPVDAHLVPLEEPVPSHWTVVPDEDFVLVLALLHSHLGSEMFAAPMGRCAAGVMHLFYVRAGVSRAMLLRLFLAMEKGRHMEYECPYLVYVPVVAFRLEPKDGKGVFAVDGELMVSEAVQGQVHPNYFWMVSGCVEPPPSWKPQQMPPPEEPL

Chain of SRSF protein kinase 1 (Homo sapiens) (Q96SB4 whole entry): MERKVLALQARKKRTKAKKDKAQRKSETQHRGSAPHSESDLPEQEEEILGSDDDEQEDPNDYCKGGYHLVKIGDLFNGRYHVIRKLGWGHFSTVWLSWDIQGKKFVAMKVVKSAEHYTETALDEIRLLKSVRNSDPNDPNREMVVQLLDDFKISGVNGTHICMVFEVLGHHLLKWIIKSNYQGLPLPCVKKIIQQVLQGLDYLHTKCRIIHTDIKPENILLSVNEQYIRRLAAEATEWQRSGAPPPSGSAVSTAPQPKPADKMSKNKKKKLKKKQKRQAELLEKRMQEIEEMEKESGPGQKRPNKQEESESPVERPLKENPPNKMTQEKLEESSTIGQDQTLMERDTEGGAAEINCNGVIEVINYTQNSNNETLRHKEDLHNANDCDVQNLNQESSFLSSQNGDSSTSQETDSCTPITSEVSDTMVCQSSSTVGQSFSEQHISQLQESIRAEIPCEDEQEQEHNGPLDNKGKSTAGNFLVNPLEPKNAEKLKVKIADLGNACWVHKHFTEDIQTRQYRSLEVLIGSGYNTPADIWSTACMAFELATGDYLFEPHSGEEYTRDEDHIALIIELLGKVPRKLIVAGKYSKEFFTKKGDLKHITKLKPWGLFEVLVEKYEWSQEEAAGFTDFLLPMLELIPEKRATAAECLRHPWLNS
Chain of Mitogen-activated protein kinase 3 (Homo sapiens) (P27361 whole entry): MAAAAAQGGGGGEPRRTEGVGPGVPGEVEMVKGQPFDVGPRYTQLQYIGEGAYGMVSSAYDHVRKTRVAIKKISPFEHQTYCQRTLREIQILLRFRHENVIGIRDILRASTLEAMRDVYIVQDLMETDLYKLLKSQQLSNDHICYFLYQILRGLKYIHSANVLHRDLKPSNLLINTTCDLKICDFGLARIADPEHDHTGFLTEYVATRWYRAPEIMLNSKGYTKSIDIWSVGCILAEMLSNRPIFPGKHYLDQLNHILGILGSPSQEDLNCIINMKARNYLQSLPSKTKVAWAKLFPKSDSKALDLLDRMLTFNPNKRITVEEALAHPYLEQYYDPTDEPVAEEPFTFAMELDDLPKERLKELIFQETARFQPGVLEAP
Chain of Phosphatidylinositol 4-kinase beta (Homo sapiens) (Q9UBF8 2-816 limits assumed): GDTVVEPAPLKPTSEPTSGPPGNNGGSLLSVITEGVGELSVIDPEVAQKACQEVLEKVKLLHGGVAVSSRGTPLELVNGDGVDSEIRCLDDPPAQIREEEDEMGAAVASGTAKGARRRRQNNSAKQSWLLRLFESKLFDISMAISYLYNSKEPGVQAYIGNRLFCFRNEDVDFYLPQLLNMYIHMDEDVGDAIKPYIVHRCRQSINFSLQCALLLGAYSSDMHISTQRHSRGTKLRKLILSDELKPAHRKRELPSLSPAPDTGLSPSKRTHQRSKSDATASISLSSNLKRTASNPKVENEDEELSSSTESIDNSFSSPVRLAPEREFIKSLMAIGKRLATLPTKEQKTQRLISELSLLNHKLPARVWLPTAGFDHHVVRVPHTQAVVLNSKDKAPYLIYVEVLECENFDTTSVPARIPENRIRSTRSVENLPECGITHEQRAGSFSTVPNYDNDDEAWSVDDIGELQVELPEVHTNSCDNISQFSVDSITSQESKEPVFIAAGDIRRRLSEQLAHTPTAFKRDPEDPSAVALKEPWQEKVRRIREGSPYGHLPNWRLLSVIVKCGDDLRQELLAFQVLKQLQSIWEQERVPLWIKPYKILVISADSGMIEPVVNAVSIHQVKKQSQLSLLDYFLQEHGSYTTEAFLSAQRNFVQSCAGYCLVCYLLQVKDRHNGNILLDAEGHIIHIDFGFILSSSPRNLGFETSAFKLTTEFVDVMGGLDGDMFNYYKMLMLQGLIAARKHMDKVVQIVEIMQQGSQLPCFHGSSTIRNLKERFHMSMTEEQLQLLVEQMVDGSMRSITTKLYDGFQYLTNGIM
Chain of SRSF protein kinase 3 (Homo sapiens) (Q9UPE1 whole entry): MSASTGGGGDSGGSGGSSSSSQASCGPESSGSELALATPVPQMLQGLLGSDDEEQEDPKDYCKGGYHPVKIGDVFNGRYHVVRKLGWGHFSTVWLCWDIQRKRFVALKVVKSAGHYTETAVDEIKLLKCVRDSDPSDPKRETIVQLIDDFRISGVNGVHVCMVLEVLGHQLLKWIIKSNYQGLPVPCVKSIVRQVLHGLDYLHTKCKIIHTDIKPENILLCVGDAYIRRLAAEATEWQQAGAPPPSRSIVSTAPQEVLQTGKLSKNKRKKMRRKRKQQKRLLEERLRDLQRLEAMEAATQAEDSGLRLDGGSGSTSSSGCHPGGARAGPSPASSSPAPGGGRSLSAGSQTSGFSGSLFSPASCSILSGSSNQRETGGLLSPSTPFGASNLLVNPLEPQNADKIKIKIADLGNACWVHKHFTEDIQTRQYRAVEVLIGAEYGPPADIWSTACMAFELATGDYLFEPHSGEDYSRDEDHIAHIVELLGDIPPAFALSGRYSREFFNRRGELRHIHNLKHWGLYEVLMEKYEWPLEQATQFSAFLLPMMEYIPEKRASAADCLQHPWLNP
Chain of Mitogen-activated protein kinase 11 (Homo sapiens) (Q15759 whole entry): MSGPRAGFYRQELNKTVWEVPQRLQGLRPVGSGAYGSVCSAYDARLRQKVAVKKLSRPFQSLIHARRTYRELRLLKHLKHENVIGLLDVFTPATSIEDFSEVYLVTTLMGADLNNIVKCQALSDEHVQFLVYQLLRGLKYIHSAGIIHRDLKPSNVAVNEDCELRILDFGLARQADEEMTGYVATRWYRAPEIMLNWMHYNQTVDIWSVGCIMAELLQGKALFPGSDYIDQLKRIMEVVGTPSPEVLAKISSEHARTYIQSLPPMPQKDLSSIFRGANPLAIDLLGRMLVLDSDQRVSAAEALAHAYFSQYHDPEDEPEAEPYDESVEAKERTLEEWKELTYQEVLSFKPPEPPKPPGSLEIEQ
Chain of Phosphatidylinositol 4,5-bisphosphate 3-kinase catalytic subunit alpha isoform (Homo sapiens) (P42336 whole entry, canonical isoform): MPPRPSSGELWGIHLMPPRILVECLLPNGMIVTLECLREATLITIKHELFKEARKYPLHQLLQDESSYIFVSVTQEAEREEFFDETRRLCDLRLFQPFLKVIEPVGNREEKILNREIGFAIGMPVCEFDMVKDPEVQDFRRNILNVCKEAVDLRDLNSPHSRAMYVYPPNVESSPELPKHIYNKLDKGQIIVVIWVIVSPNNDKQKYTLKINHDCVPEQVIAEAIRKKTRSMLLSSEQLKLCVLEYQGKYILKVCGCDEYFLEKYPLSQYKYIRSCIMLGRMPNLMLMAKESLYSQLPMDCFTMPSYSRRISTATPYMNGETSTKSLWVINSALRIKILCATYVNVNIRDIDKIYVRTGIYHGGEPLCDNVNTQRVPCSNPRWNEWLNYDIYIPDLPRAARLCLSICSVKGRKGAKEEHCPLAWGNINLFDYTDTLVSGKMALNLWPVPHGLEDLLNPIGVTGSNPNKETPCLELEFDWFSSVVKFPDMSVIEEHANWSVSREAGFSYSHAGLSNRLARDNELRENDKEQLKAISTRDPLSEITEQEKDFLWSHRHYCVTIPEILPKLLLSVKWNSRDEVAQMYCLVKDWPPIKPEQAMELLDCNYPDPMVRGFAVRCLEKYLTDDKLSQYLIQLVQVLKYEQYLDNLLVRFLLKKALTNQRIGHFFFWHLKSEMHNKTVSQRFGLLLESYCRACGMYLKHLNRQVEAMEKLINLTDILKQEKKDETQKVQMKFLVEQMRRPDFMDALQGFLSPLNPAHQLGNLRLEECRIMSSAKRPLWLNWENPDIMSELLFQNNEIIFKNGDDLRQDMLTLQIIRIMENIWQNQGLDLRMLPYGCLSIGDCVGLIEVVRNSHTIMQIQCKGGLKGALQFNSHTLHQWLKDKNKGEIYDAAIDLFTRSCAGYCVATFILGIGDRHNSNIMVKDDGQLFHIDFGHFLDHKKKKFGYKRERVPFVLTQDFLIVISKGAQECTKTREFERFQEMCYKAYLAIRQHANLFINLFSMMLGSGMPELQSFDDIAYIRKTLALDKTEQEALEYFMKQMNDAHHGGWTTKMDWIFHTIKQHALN
Chain of Mitogen-activated protein kinase 14 (Homo sapiens) (Q16539 whole entry): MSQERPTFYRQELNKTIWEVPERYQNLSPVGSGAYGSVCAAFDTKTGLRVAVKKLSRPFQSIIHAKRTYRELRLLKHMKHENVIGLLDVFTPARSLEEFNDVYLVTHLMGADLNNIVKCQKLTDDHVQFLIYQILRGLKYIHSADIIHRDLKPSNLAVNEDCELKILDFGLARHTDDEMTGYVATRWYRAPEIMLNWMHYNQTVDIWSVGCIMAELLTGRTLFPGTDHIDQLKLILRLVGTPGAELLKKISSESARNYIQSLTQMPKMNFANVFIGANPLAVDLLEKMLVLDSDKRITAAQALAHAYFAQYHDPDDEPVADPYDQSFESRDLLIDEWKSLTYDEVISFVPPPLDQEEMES

With `CC(=O)Nc1cccc(C#Cc2cncnc2Nc2ccc(OCc3cccc(F)c3)c(Cl)c2)n1`, the inhibition in test [1] is 1.62%; in test [2] it was -0.01%; in test [3], 3.44%; in test [4], -0.35%; in test [5] it was -1.8%; in [6] it was 0.21%. Further, the inhibition is 3.12% in [7]; -1.33% in [8]; -1.57% in test [9]; -2.16% in [10]; -1.66% in test [11]; 1.83% in test [12]. Also, the inhibition in test [13] is 6.55%; in test [14], 1.06%; in test [15] it was -3.01%; in [16] it was -2.12%; in test [17] it was -0.16%; in [18], 2.97%. Besides, the results for the inhibition in [19] and in test [20] were 0.88% and 0.46%, respectively.
As to `COc1cc2ncn(-c3cc(OCc4ccccc4C(F)(F)F)c(C(N)=O)s3)c2cc1OC`, the inhibition in test [1] is 3.77%; in test [2], -2.16%; in [3], 5.51%; in test [4], 9.41%; in test [5], 9.56%; in test [6] it was 3.98%. Also, the inhibition was 7.82% in test [7]; 5.41% in test [8]; 5.14% in test [9]; 4.2% in test [10]; 6.13% in [11]; -1.32% in test [12]. Further, the inhibition is 0.47% in test [13]; 4.61% in test [14]; 18.7% in test [15]; 2.08% in test [16]; 15.9% in test [17]; -3.15% in test [18]. For the same compound, the inhibition stood at 1.79% in [19] and 1.28% in test [20].
In the case of `CCn1c(-c2nonc2N)nc2cnc(Oc3cccc(NC(=O)c4ccc(OCCN5CCOCC5)cc4)c3)cc21`, the inhibition is -0.18% in test [1]; -2.67% in [2]; -1.29% in test [3]; 2.01% in test [4]; 5.87% in test [5]; 0.84% in [6]. Further, the inhibition in test [7] is 1.06%; in test [8], -1.34%; in test [9], 4.61%; in test [10], 8.56%; in test [11], 3.67%; in test [12], -1.96%. The inhibition in test [13] was -3.13%; in [14], 2.83%; in test [15], 3.79%; in test [16], 1.26%; in [17] it was 3.06%; in test [18], -7.57%. Also, the inhibition in test [19] was -2.56%; in test [20] it was 3.68%.
Turning to `Cc1cc(O)cc(C)c1/C=C/c1cncc(-c2nn[nH]n2)c1`, the inhibition in [1] was 5.1%; in test [2] it was 0.25%; in test [3], -0.18%; in test [4], 8.41%; in test [5] it was 12.6%; in test [6], 3.52%. The inhibition in test [7] is 3.01%; in test [8], 3.42%; in test [9], 5.1%; in test [10], 1.46%; in test [11], 3.07%; in test [12], -1.87%. Further, the inhibition was -2.36% in test [13]; 3.19% in test [14]; 5.13% in [15]; 2.19% in test [16]; 6.52% in [17]; -5.96% in test [18]. Besides, the inhibition in test [19] was -0.98%; in test [20], 0.56%.
As for `CC1=C(C(=O)Nc2ccc3[nH]ncc3c2)C(c2ccc(Cl)c(Cl)c2)CC(=O)N1` (stereo not given), the inhibition was 14.6% in [1]; -0.02% in test [2]; 1.57% in test [3]; 1.46% in test [4]; 4.94% in [5]; 0.46% in [6]. The inhibition in test [7] is 0.24%; in test [8] it was -0.61%; in test [9], 2.05%; in [10], -0.46%; in [11] it was 1.19%; in [12], -1.56%. Further, the inhibition was -3.22% in test [13]; -0.33% in test [14]; -0.79% in test [15]; 0.18% in test [16]; 1.04% in test [17]; 0.44% in test [18]. Further, the inhibition in [19] is -1.19%; in test [20] it was 0.43%.
On to `CC1=C(C(=O)Nc2ccc3[nH]ncc3c2)C(c2ccc3ccccc3c2)CC(=O)N1` (stereo not given), for which the inhibition in [1] was 22.4%; in [2], 0.02%; in [3], -0.13%; in test [4] it was 3.64%; in [5] it was 5.06%; in [6] it was -1.05%. The inhibition in test [7] was 2.44%; in test [8], 3.08%; in test [9] it was 2.24%; in [10], -0.44%; in test [11], 1.97%; in test [12], -1.36%. Further, the inhibition in test [13] is 0.02%; in test [14] it was 5.28%; in test [15] it was 5.6%; in [16] it was 4.38%; in test [17], 4.97%; in [18], -1.78%. Also, the inhibition in test [19] was 0.34%; in test [20], 1.83%.
